According to PubChem BioAssay (EPA / NIEHS):
The source made the active and inactive calls. How the source made its calls: active means hit-call score of the fitted dose curve at least 0.9, where 1 is the maximum; inactive means score below 0.9.

What follows are molecules tested on Glutamate-cysteine ligase catalytic (GCLC), GCLC (gene 2729) (assay: LTEA_HepaRG_GCLC: Life Technologies and Expression Analysis (LTEA) Assay for Glutamate-cysteine ligase catalytic (GCLC) using HepaRG (AID 2283498)). Details: mRNA level, 48 h; actives raise or lower the signal.
Method in brief: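 Differentiated human HepaRG cells, plated 48 h then switched to serum-free induction medium, were exposed in duplicate for 48 h to 8 half-log concentrations topping at 100 uM in 0.5% DMSO. GCLC mRNA was quantified by qRT-PCR against ACTB, GAPDH and POLR2A.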
`O=C1O[C@H]([C@H](O)CO)C(O)=C1O` was tested, and the outcome was “inactive”.
For `CCC(C)N(C)C(=O)c1cc2ccccc2c(-c2ccccc2Cl)n1` (stereo not given), the outcome was “inactive”.
In the case of `OCC(O)CO`, the outcome is reported as “inactive”.
`CCCCc1nc2cccnc2n1Cc1ccc(-c2ccccc2-c2nnn[nH]2)cc1` was tested, and the outcome was “inactive”.
For `O=C(O)CC(O)(CC(=O)O)C(=O)O`, the outcome was “inactive”.
In the case of `O=Cc1ccccc1C=O`, the outcome is reported as “inactive”.
With `CC1(C)C(=O)NC(=O)N1CO` the outcome was “inactive”.
In the case of `CCCC[C@H]1CN(CC2CCOCC2)C(=O)OC12CCN(C1(C)CCN(C(=O)c3c(C)ncnc3C)CC1)CC2`, the outcome is reported as “inactive”.
In the case of `C#CC(O)C(CC)CCCC` (stereo not given), the outcome is reported as “inactive”.
For `Cc1ccc(C(C)(C)C)c(O)c1`, the outcome was “inactive”.

What follows are molecules tested on growth arrest and DNA damage 45 (GADD45G), GADD45G (gene 10912) (assay: LTEA_HepaRG_GADD45G: Life Technologies and Expression Analysis (LTEA) Assay for growth arrest and DNA damage 45 (GADD45G) using HepaRG (AID 2283499)). Details: mRNA level, 48 h; actives raise or lower the signal.
Method in brief: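 Differentiated human HepaRG cells, 48 h post-plating, exposed 48 h in serum-free induction medium to 8 half-log concentrations (top 100 uM, 0.5% DMSO) in duplicate. GADD45G mRNA measured by Fluidigm TaqMan qRT-PCR, normalized to ACTB, GAPDH, POLR2A; bidirectional fit versus DMSO.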
With `COC(=O)CCCC(=O)OC` the outcome was “inactive”.
In the case of `O=C(O)CN(CC(=O)O)CC(=O)O`, the outcome is reported as “inactive”.
For `CCc1nc(N)nc(N)c1-c1ccc(Cl)cc1`, the AC50 was 78.1 µM (active).
In the case of `CC(C)c1cccc(C(C)C)c1NC(=O)NS(=O)(=O)c1cc(C(C)(C)O)co1`, the outcome is reported as “inactive”.
With `Oc1ccc(O)cc1` the outcome was “inactive”.
For `NC=O`, the outcome was “inactive”.
In the case of `CC(=O)S[C@H](C(=O)N[C@H]1Cc2ccccc2[C@H]2CCC[C@@H](C(=O)O)N2C1=O)C(C)C`, the outcome is reported as “inactive”.
With `CC(=O)CC(c1ccccc1)c1c(O)c2ccccc2oc1=O` (stereo not given) the outcome was “inactive”.
In the case of `NCCOCCOCCN`, the outcome is reported as “inactive”.
For `O=C(O)c1[nH]n(-c2ccc(S(=O)(=O)O)cc2)c(=O)c1N=Nc1ccc(S(=O)(=O)O)cc1`, the outcome was “inactive”.
With `CCc1cc(C2=C(C(=O)O)N(c3ccccc3C(F)(F)F)S(=O)(=O)c3ccccc32)cc2c1OCO2` the outcome was “inactive”.
`CCCCCCCCCC[N+](C)(C)[O-]` was tested, and the outcome was “inactive”.
In the case of `CN(C)CCCN1c2ccccc2Sc2ccc(Cl)cc21`, the AC50 is reported as 49.7 µM (active).
With `CSc1ccc(Oc2ccc(S(N)(=O)=O)cc2CN(C)C)cc1C` the AC50 was 50 µM (active).
`CCCCOC(=O)CCCCC(=O)OCCCC` was tested, and the outcome was “inactive”.
For `COc1ccc(C(=O)Nc2nc3ccccc3c(NCc3ccccc3)c2C#N)cc1`, the AC50 was 14.3 µM (active).
`CN(C)C(=O)NC1(c2ccccc2)CCN(CC[C@@]2(c3ccc(F)c(F)c3)CN(C(=O)c3ccccc3)CCO2)CC1` was tested, and the AC50 was 75.1 µM (active).
For `Cc1cc(Cc2ccc(N)c(C)c2)ccc1N`, the outcome was “inactive”.
In the case of `Cc1cc(SC2=C(O)C[C@@](CCc3ccc(N)cc3)(C(C)C)OC2=O)c(C(C)(C)C)cc1CO`, the outcome is reported as “inactive”.
`CCCCCCC(C=O)=Cc1ccccc1` was tested, and the outcome was “inactive”.
`O=C1O[C@H]([C@H](O)CO)C(O)=C1O` was tested, and the outcome was “inactive”.
With `CCC(C)N(C)C(=O)c1cc2ccccc2c(-c2ccccc2Cl)n1` (stereo not given) the AC50 was 8.59 µM (active).
In the case of `OCC(O)CO`, the outcome is reported as “inactive”.
With `CCCCc1nc2cccnc2n1Cc1ccc(-c2ccccc2-c2nnn[nH]2)cc1` the outcome was “inactive”.
With `O=C(O)CC(O)(CC(=O)O)C(=O)O` the outcome was “inactive”.
`O=Cc1ccccc1C=O` was tested, and the outcome was “inactive”.
In the case of `CC1(C)C(=O)NC(=O)N1CO`, the outcome is reported as “inactive”.
In the case of `CCCC[C@H]1CN(CC2CCOCC2)C(=O)OC12CCN(C1(C)CCN(C(=O)c3c(C)ncnc3C)CC1)CC2`, the outcome is reported as “inactive”.
With `C#CC(O)C(CC)CCCC` (stereo not given) the outcome was “inactive”.
`Cc1ccc(C(C)(C)C)c(O)c1` was tested, and the outcome was “inactive”.

What follows are molecules tested on Glutamate-cysteine ligase regulatory (GCLM), GCLM (gene 2730) (assay: LTEA_HepaRG_GCLM: Life Technologies and Expression Analysis (LTEA) Assay for Glutamate-cysteine ligase regulatory (GCLM) using HepaRG (AID 2283500)). Details: mRNA level, 48 h; actives raise or lower the signal.
Method in brief: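 Cells were plated, cultured 48 h, switched to serum-free induction medium, then dosed in duplicate for 48 h at eight half-log concentrations up to 100 uM. RNA was then profiled by qRT-PCR; gain or loss versus DMSO was fitted.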
In the case of `COC(=O)CCCC(=O)OC`, the outcome is reported as “inactive”.
`O=C(O)CN(CC(=O)O)CC(=O)O` was tested, and the outcome was “inactive”.
With `CCc1nc(N)nc(N)c1-c1ccc(Cl)cc1` the outcome was “inactive”.
For `CC(C)c1cccc(C(C)C)c1NC(=O)NS(=O)(=O)c1cc(C(C)(C)O)co1`, the outcome was “inactive”.
`Oc1ccc(O)cc1` was tested, and the outcome was “inactive”.
For `NC=O`, the outcome was “inactive”.
With `CC(=O)S[C@H](C(=O)N[C@H]1Cc2ccccc2[C@H]2CCC[C@@H](C(=O)O)N2C1=O)C(C)C` the outcome was “inactive”.
`CC(=O)CC(c1ccccc1)c1c(O)c2ccccc2oc1=O` (stereo not given) was tested, and the outcome was “inactive”.
For `NCCOCCOCCN`, the outcome was “inactive”.
In the case of `O=C(O)c1[nH]n(-c2ccc(S(=O)(=O)O)cc2)c(=O)c1N=Nc1ccc(S(=O)(=O)O)cc1`, the outcome is reported as “inactive”.
With `CCc1cc(C2=C(C(=O)O)N(c3ccccc3C(F)(F)F)S(=O)(=O)c3ccccc32)cc2c1OCO2` the AC50 was 68.2 µM (active).
For `CCCCCCCCCC[N+](C)(C)[O-]`, the outcome was “inactive”.
In the case of `CN(C)CCCN1c2ccccc2Sc2ccc(Cl)cc21`, the outcome is reported as “inactive”.
`CSc1ccc(Oc2ccc(S(N)(=O)=O)cc2CN(C)C)cc1C` was tested, and the outcome was “inactive”.
For `CCCCOC(=O)CCCCC(=O)OCCCC`, the outcome was “inactive”.
With `COc1ccc(C(=O)Nc2nc3ccccc3c(NCc3ccccc3)c2C#N)cc1` the AC50 was 10.9 µM (active).
With `CN(C)C(=O)NC1(c2ccccc2)CCN(CC[C@@]2(c3ccc(F)c(F)c3)CN(C(=O)c3ccccc3)CCO2)CC1` the outcome was “inactive”.
In the case of `Cc1cc(Cc2ccc(N)c(C)c2)ccc1N`, the outcome is reported as “inactive”.
For `Cc1cc(SC2=C(O)C[C@@](CCc3ccc(N)cc3)(C(C)C)OC2=O)c(C(C)(C)C)cc1CO`, the outcome was “inactive”.
`CCCCCCC(C=O)=Cc1ccccc1` was tested, and the outcome was “inactive”.
For `O=C1O[C@H]([C@H](O)CO)C(O)=C1O`, the outcome was “inactive”.
In the case of `CCC(C)N(C)C(=O)c1cc2ccccc2c(-c2ccccc2Cl)n1` (stereo not given), the outcome is reported as “inactive”.
For `OCC(O)CO`, the outcome was “inactive”.
In the case of `CCCCc1nc2cccnc2n1Cc1ccc(-c2ccccc2-c2nnn[nH]2)cc1`, the outcome is reported as “inactive”.
For `O=C(O)CC(O)(CC(=O)O)C(=O)O`, the outcome was “inactive”.
With `O=Cc1ccccc1C=O` the outcome was “inactive”.
`CC1(C)C(=O)NC(=O)N1CO` was tested, and the outcome was “inactive”.
With `CCCC[C@H]1CN(CC2CCOCC2)C(=O)OC12CCN(C1(C)CCN(C(=O)c3c(C)ncnc3C)CC1)CC2` the outcome was “inactive”.
`C#CC(O)C(CC)CCCC` (stereo not given) was tested, and the outcome was “inactive”.
For `Cc1ccc(C(C)(C)C)c(O)c1`, the outcome was “inactive”.
